# Source: PubChem BioAssay
# Test system: not listed separately
# Assay: probe aNOTCH2 binding on compound microarray – biochemical, small-molecule microarray, 635/667 nm fluorescence, primary screen (AID 1121);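 further: score merges feature fluorescence read at 667 nm with its signal to noise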
# Conditions: higher = more signal
row,SMILES,composite z-score
1,O=C(O)[C@@H]1[C@@H]2C(=O)N(c3ccccc3)C(=O)[C@@H]2C[C@@H]1Sc1ccccc1,-0.0572
2,COCCOC(=O)N1C(=O)[C@@]2(c3cc(C#CCNC(N)=O)ccc31)[C@H](C(N)=O)[C@H]1C(=O)O[C@H](c3ccccc3)[C@H](c3ccccc3)N1[C@@H]2c1ccccc1OCCO,0.0065
3,COC(=O)[C@@]1(Cc2ccc(OC)cc2)[C@H]2c3cc(C(=O)N4CCCC4)n(CCO)c3C[C@H]2CN1C(=O)c1ccccc1,0.0918
4,C[N+](C)(C)CCCCCCNC(=O)[C@@H]1C[C@@H]2C(=O)N3CCC[C@H]3C(=O)N2[C@@H]1c1ccc(O)cc1,-0.118
5,O=C1O[C@@H](c2ccccc2)[C@@H](c2ccccc2)N2[C@@H](c3ccc(O)cc3)[C@]3(C(=O)Nc4ccc(C#CCCO)cc43)[C@@H](C(=O)N3CCN(c4ncccn4)CC3)[C@H]12,-0.457
6,CC(C)c1ccc(NN2C(C(O)c3ccc(F)cc3)C=CC3C(=O)N(c4ccccc4)C(=O)C32)cc1 (centres undefined),0.0147
7,C[N+](C)(C)CCCC[C@@H]1NC(=O)[C@@H]2C[C@H](C(=O)NCCCCCCN)[C@H](c3cccc(OCCO)c3)N2C1=O,0.409
8,Cc1ccc(S[C@]2(C(=O)NCC(F)(F)F)CC(=O)N(Cc3cc(C(F)(F)F)cc(C(F)(F)F)c3)[C@@H]2c2ccc(CO)cc2I)cc1,-0.164
9,C=C[C@H]1C(C(=O)OCC)=CC[C@@H](c2ccccc2)N1S(=O)(=O)c1ccc(C)cc1,-0.0345
10,CCCCN1CC=CC23O[C@@H]4/C=C\CCCOC(=O)C4[C@H]2C(=O)N(CCO)[C@@H]3C1=O (some centres undefined),-0.161
11,CCCCN1CC=CC23O[C@@H]4/C=C\CCC(C)OC(=O)C4[C@H]2C(=O)N(CCCO)[C@@H]3C1=O (some centres undefined),-0.171
12,O=C(NCc1ccc(F)cc1)[C@H]1C[C@H]2C(=O)NCC(=O)N2[C@H]1c1ccc(O)cc1,-0.084
13,CCOC(=O)C[C@H]1[C@H](OC(=O)Cc2ccc3c(c2)OCO3)[C@@H](NC(=O)c2ccc3ccccc3n2)c2cc(OCCCO)ccc2N1C(=O)c1ccccc1,-0.18
14,COc1cc2c(cc1O)C(C1CC1)N(C)CC2 (centres undefined),-0.19
15,COC(=O)C1=CC(CCCO)=CC(c2cccs2)N(Cc2cccc(OC(F)(F)F)c2)C=C1C(=O)OC (centres undefined),0.224
16,COCCCNC(=O)[C@@]1(Sc2ccc(C)cc2)CC(=O)N(C2Cc3ccccc3C2)[C@@H]1c1ccc(CO)cc1,-0.181
17,CN(C)c1ccc(C(O)C2C=CC3C(=O)NC(=O)C3N2Nc2ccccn2)cc1 (centres undefined),0.046
18,COc1ccccc1CN1C(=O)c2ccccc2[C@](Cc2ccccc2I)(C(=O)O)[C@@H]1c1ccc(CO)cc1,-0.0238
19,CC(C)N1CC=CC23O[C@@H]4C=CCCOC(=O)C4[C@H]2C(=O)N(CCCO)[C@@H]3C1=O (some centres undefined),-0.0995
20,COc1ccc(C(=O)Nc2ccc(CN3C(=O)[C@]4(O[C@H](CC(=O)N5Cc6ccccc6C[C@H]5CO)[C@@H]([Si](C)(C)c5ccc(OC)cc5)[C@@H]4C)c4ccccc43)cc2)cc1,-0.0995
21,Cn1cccc1C(O)C1C=CC2C(=O)N(c3ccccc3)C(=O)C2N1Nc1ccccc1 (centres undefined),0.2
22,CCOC(=O)C[C@H]1[C@H](OC(=O)c2cc3ccccc3oc2=O)[C@@H](NC(=O)CC(C)C)c2cc(OCCCO)ccc2N1C(=O)c1ccc2ccccc2n1,-0.237
23,CC[C@@H]1C=C(C(=O)O)[C@H](c2ccccc2)N1S(=O)(=O)c1ccc(C)cc1,0.0167
24,C=CC[C@@H](OC(=O)Nc1ccc(SC)cc1)c1ccc(O)c(F)c1,-0.114

# Molecular target: Carbonic anhydrase 2 (Homo sapiens) (UniProt P00918)
# Assay: compounds binding carbonic anhydrase 2 – biochemical, small-molecule microarray, Alexa647-labelled CAII, profiling panel (AID 1122)
# Conditions: CAII-A647 binding fluorescence, higher = more signal
row,SMILES,composite z-score
1,C[C@@H]1NC(=O)[C@@H](Cc2ccccc2)NC(=O)[C@@]23C(=O)N[C@@H](Cc4ccccc4)C2[C@H](C)[C@@]2(C)O[C@H]2C3/C=C/C/C=C\CNC1=O (some centres undefined),0.493
2,COc1cccc(C)c1NC(=O)O[C@H]1[C@H](OC(=O)Nc2ccc3c(c2)OCO3)[C@@H](OC(=O)Nc2ccc3c(c2)OCO3)[C@@H](OC)O[C@@H]1CO,0.43
3,C=C(COC)/C(=C/C[C@H](OC(=O)c1ccncc1)c1ccc(CO)o1)c1cnc2ccccc2c1,0.915
4,CC(C)=C1C(=O)C(c2ccccc2)=C2CN3C(=O)N(CCc4ccccc4)C(=O)[C@]3(Cc3ccc(C(F)(F)F)cc3)[C@H]21,0.368
5,CCCCNC(=O)c1ccc(C#CC(C)(C)C)c(OC(C)=O)c1,0.728
6,C=CCC(OC(C)=O)[C@@H]1[C@@H](N(Cc2cccc3ccccc23)C(=O)Cc2ccc(OC)cc2)c2cc(OCCCO)ccc2N1C(=O)c1ccc(-c2ccccc2)cc1 (some centres undefined),-0.0283
7,COc1cc(NN2C(C(O)c3ccc(N(C)C)cc3)C=CC3C(=O)N(c4ccccc4)C(=O)C32)cc(OC)c1OC (centres undefined),0.192
8,CCCC[C@@H](O)C1=C(COC)C[C@H]2C(=O)N(C)C(=O)[C@H]2[C@H]1CO,0.183
9,CC1CC/C=C\[C@H]2OC34C=CCN(c5ccc6ccccc6c5)C(=O)[C@H]3N(CCCO)C(=O)[C@@H]4C2C(=O)O1 (some centres undefined),0.574
10,CC(C)C(CO)N1C(=O)[C@@H]2[C@H]3C(=O)OCC=C[C@H]3OC23C=CCN(c2ccc(Cl)cc2)C(=O)[C@@H]13 (some centres undefined),0.839
11,CCCN1C(=O)[C@@]2(Cc3ccccc31)N=C(c1ccc(OCCCO)cc1)O[C@H]2c1ccccc1,0.523
12,O=C(O)[C@@H]1[C@@H]2C(=O)N(c3ccccc3)C(=O)[C@@H]2C[C@@H]1Sc1ccccc1,0.526
13,COCCOC(=O)N1C(=O)[C@@]2(c3cc(C#CCNC(N)=O)ccc31)[C@H](C(N)=O)[C@H]1C(=O)O[C@H](c3ccccc3)[C@H](c3ccccc3)N1[C@@H]2c1ccccc1OCCO,0.3
14,COC(=O)[C@@]1(Cc2ccc(OC)cc2)[C@H]2c3cc(C(=O)N4CCCC4)n(CCO)c3C[C@H]2CN1C(=O)c1ccccc1,0.847
15,C[N+](C)(C)CCCCCCNC(=O)[C@@H]1C[C@@H]2C(=O)N3CCC[C@H]3C(=O)N2[C@@H]1c1ccc(O)cc1,0.684
16,O=C1O[C@@H](c2ccccc2)[C@@H](c2ccccc2)N2[C@@H](c3ccc(O)cc3)[C@]3(C(=O)Nc4ccc(C#CCCO)cc43)[C@@H](C(=O)N3CCN(c4ncccn4)CC3)[C@H]12,0.523
17,CC(C)c1ccc(NN2C(C(O)c3ccc(F)cc3)C=CC3C(=O)N(c4ccccc4)C(=O)C32)cc1 (centres undefined),0.378
18,C[N+](C)(C)CCCC[C@@H]1NC(=O)[C@@H]2C[C@H](C(=O)NCCCCCCN)[C@H](c3cccc(OCCO)c3)N2C1=O,0.608

row,SMILES,composite z-score
1,Cc1ccc(S[C@]2(C(=O)NCC(F)(F)F)CC(=O)N(Cc3cc(C(F)(F)F)cc(C(F)(F)F)c3)[C@@H]2c2ccc(CO)cc2I)cc1,0.14
2,C=C[C@H]1C(C(=O)OCC)=CC[C@@H](c2ccccc2)N1S(=O)(=O)c1ccc(C)cc1,0.627
3,CCCCN1CC=CC23O[C@@H]4/C=C\CCCOC(=O)C4[C@H]2C(=O)N(CCO)[C@@H]3C1=O (some centres undefined),0.321
4,CCCCN1CC=CC23O[C@@H]4/C=C\CCC(C)OC(=O)C4[C@H]2C(=O)N(CCCO)[C@@H]3C1=O (some centres undefined),0.283
5,O=C(NCc1ccc(F)cc1)[C@H]1C[C@H]2C(=O)NCC(=O)N2[C@H]1c1ccc(O)cc1,0.694
6,CCOC(=O)C[C@H]1[C@H](OC(=O)Cc2ccc3c(c2)OCO3)[C@@H](NC(=O)c2ccc3ccccc3n2)c2cc(OCCCO)ccc2N1C(=O)c1ccccc1,0.0645
7,COc1cc2c(cc1O)C(C1CC1)N(C)CC2 (centres undefined),0.902
8,COC(=O)C1=CC(CCCO)=CC(c2cccs2)N(Cc2cccc(OC(F)(F)F)c2)C=C1C(=O)OC (centres undefined),0.834
9,COCCCNC(=O)[C@@]1(Sc2ccc(C)cc2)CC(=O)N(C2Cc3ccccc3C2)[C@@H]1c1ccc(CO)cc1,0.748
10,CN(C)c1ccc(C(O)C2C=CC3C(=O)NC(=O)C3N2Nc2ccccn2)cc1 (centres undefined),0.788
11,COc1ccccc1CN1C(=O)c2ccccc2[C@](Cc2ccccc2I)(C(=O)O)[C@@H]1c1ccc(CO)cc1,0.328
12,CC(C)N1CC=CC23O[C@@H]4C=CCCOC(=O)C4[C@H]2C(=O)N(CCCO)[C@@H]3C1=O (some centres undefined),0.734
13,COc1ccc(C(=O)Nc2ccc(CN3C(=O)[C@]4(O[C@H](CC(=O)N5Cc6ccccc6C[C@H]5CO)[C@@H]([Si](C)(C)c5ccc(OC)cc5)[C@@H]4C)c4ccccc43)cc2)cc1,0.151
14,Cn1cccc1C(O)C1C=CC2C(=O)N(c3ccccc3)C(=O)C2N1Nc1ccccc1 (centres undefined),0.805
15,CCOC(=O)C[C@H]1[C@H](OC(=O)c2cc3ccccc3oc2=O)[C@@H](NC(=O)CC(C)C)c2cc(OCCCO)ccc2N1C(=O)c1ccc2ccccc2n1,0.43
16,CC[C@@H]1C=C(C(=O)O)[C@H](c2ccccc2)N1S(=O)(=O)c1ccc(C)cc1,0.8
17,C=CC[C@@H](OC(=O)Nc1ccc(SC)cc1)c1ccc(O)c(F)c1,0.643
